The text below walks through data of ChEMBL document CHEMBL5606460, “ASAP - DENV-2 NS2B-NS3 protease fluorescence single point” (2024).

This test concerns the target Genome polyprotein (dengue virus type 2) (UniProt P29990).
The mark [1] stands for this setting: Thailand/16681/1984, Concentration 25.0 uM, Number of replicates 1.0.

Out of some 2,000 compounds screened, about 110 (5.5%) showed an effect of 50% or more. The sample as a whole holds a higher share of strong results than the screen did.

A word on the inhibition: it is the drop in the measured response relative to a control, in per cent. With `O=Cc1ccc(N2CCC(C(=O)NC3CN(C(c4ccccc4)c4ccccc4)C3)CC2)cc1`, the inhibition under setting [1] amounted to 2.62%.

As for `CC(C)N(C[C@H](O)COc1ccc(CC(N)=O)cc1)C(=O)C1CCN(c2ccc(C=O)cc2)CC1`, the inhibition under setting [1] was 13.4%.

In the case of `Cc1ccc(S(N)(=O)=O)c(NCc2ccc(N3CCN(C)CC3)cc2)c1`, the inhibition is, setting by setting: (Thailand/16681/1984, Concentration 49.5 uM, Number of replicates 2.0, Standard deviation 0.9591550294519122 %) -0.337%; (Thailand/16681/1984, Concentration 99.01 uM, Number of replicates 2.0, Standard deviation 0.6629248720953049 %) 1.24%; (Thailand/16681/1984, Concentration 198.0 uM, Number of replicates 2.0, Standard deviation 0.09920698004573132 %) 1.03%.

Take `CCc1ccc(CN(CC(C)C)C(=O)C2CCN(c3ccc(C=O)cc3)CC2)cc1`: the inhibition under setting [1] was 13.3%.

`O=Cc1ccc(N2CCC(C(=O)Nc3ccccc3Sc3ccccc3)CC2)cc1`: under setting [1], the inhibition was found to be 12.1%.

Regarding `CCc1cccc(S(=O)(=O)Nc2ccc(Cl)cc2C(=O)NC)c1`, the inhibition is, setting by setting: (Thailand/16681/1984, Concentration 49.5 uM, Number of replicates 2.0, Standard deviation 0.31892086155653854 %) 0.409%; (Thailand/16681/1984, Concentration 99.01 uM, Number of replicates 2.0, Standard deviation 0.4824817381530084 %) 0.666%; (Thailand/16681/1984, Concentration 198.0 uM, Number of replicates 2.0, Standard deviation 0.7239504320191382 %) 1.73%.

Regarding `CNC(=O)c1ccccc1NS(=O)(=O)c1ccc(Oc2ccccc2Cl)cc1`, the inhibition (Thailand/16681/1984, Concentration 49.5 uM, Number of replicates 2.0, Standard deviation 0.8338499147497574 %) turned out to be 0.494%; the inhibition (Thailand/16681/1984, Concentration 99.01 uM, Number of replicates 2.0, Standard deviation 3.066215993073902 %) was -2.05%; the inhibition (Thailand/16681/1984, Concentration 198.0 uM, Number of replicates 2.0, Standard deviation 2.7475277663160753 %) was -6.31%.

Turning to `CNC(=O)[C@H]1CCCN1S(=O)(=O)c1ccc(Oc2ccccc2Cl)cc1`, the inhibition reads like this: (Thailand/16681/1984, Concentration 49.5 uM, Number of replicates 2.0, Standard deviation 0.43290983719310167 %) -4.62%; (Thailand/16681/1984, Concentration 99.01 uM, Number of replicates 2.0, Standard deviation 1.120416310773355 %) -4.38%; (Thailand/16681/1984, Concentration 198.0 uM, Number of replicates 2.0, Standard deviation 0.24124704358981106 %) -3.59%.

On to `CNC(=O)c1cc(Cl)ccc1NS(=O)(=O)c1ccc(F)c(C(=O)N2CCCC2)c1`, for which the inhibition is, setting by setting: (Thailand/16681/1984, Concentration 49.5 uM, Number of replicates 2.0, Standard deviation 0.7714528805703116 %) -4.6%; (Thailand/16681/1984, Concentration 99.01 uM, Number of replicates 2.0, Standard deviation 1.6986403894371052 %) -2.1%; (Thailand/16681/1984, Concentration 198.0 uM, Number of replicates 2.0, Standard deviation 1.4542094148600992 %) 1.16%.

`O=C(c1cc(Cl)ccc1NS(=O)(=O)c1ccc(Oc2ccccc2Cl)cc1)N1CCC[C@H](O)C1`: the inhibition turned out to be 22.2% (Thailand/16681/1984, Concentration 49.5 uM, Number of replicates 2.0, Standard deviation 1.2236693461292836 %); 86.9% (Thailand/16681/1984, Concentration 99.01 uM, Number of replicates 2.0, Standard deviation 0.043163767671764885 %); 96.8% (Thailand/16681/1984, Concentration 198.0 uM, Number of replicates 2.0, Standard deviation 0.0596286869236367 %).

For the compound `O=C(c1cc(Cl)ccc1NS(=O)(=O)c1ccc(Oc2ccccc2Cl)cc1)N1CCCC1`, the inhibition (Thailand/16681/1984, Concentration 49.5 uM, Number of replicates 2.0, Standard deviation 0.3065647121254482 %) came to 37.4%; the inhibition (Thailand/16681/1984, Concentration 99.01 uM, Number of replicates 2.0, Standard deviation 0.3046576515240273 %) worked out at 55.4%; the inhibition (Thailand/16681/1984, Concentration 198.0 uM, Number of replicates 2.0, Standard deviation 0.40716687929743567 %) came to 69%.

On to `CNC(=O)c1cc(Cl)ccc1NS(=O)(=O)c1cccc(Oc2ccccc2)c1`, for which the inhibition (Thailand/16681/1984, Concentration 49.5 uM, Number of replicates 2.0, Standard deviation 1.273206391645472 %) was 8.45%; the inhibition (Thailand/16681/1984, Concentration 99.01 uM, Number of replicates 2.0, Standard deviation 0.33776821571418564 %) was 23.8%; the inhibition (Thailand/16681/1984, Concentration 198.0 uM, Number of replicates 2.0, Standard deviation 0.06600533651594093 %) came out at 89.9%.

On to `CNC(=O)c1cc(Cl)ccc1NS(=O)(=O)c1cccc(S(N)(=O)=O)c1`, for which the inhibition by setting is: (Thailand/16681/1984, Concentration 49.5 uM, Number of replicates 2.0, Standard deviation 0.4003966624337367 %) 1.73%; (Thailand/16681/1984, Concentration 99.01 uM, Number of replicates 2.0, Standard deviation 1.0615056375609497 %) 3.26%; (Thailand/16681/1984, Concentration 198.0 uM, Number of replicates 2.0, Standard deviation 0.04640199433655389 %) 5.28%.

Turning to `NC(=O)c1ccccc1NS(=O)(=O)c1ccc(Oc2ccccc2Cl)cc1`, the inhibition is, setting by setting: (Thailand/16681/1984, Concentration 49.5 uM, Number of replicates 2.0, Standard deviation 0.6673279112123895 %) 5.67%; (Thailand/16681/1984, Concentration 99.01 uM, Number of replicates 2.0, Standard deviation 2.0636931261780913 %) 38.8%; (Thailand/16681/1984, Concentration 198.0 uM, Number of replicates 2.0, Standard deviation 0.3870011295715193 %) 81.3%.

Take `O=S(=O)(Nc1ccccc1)c1ccc(Oc2ccccc2Cl)cc1`: the inhibition reads like this: (Thailand/16681/1984, Concentration 49.5 uM, Number of replicates 2.0, Standard deviation 1.8105423163556815 %) 1.05%; (Thailand/16681/1984, Concentration 99.01 uM, Number of replicates 2.0, Standard deviation 1.556829309720985 %) 2.93%; (Thailand/16681/1984, Concentration 198.0 uM, Number of replicates 2.0, Standard deviation 1.335088080503107 %) 5.83%.

Turning to `COC1CN(C(=O)c2cc(Cl)ccc2NS(=O)(=O)c2ccc(Oc3ccccc3Cl)cc2)C1`, the inhibition is 13.9% (Thailand/16681/1984, Concentration 49.5 uM, Number of replicates 2.0, Standard deviation 0.43340110085934463 %); 27.6% (Thailand/16681/1984, Concentration 99.01 uM, Number of replicates 2.0, Standard deviation 0.8668022017186893 %); 43.9% (Thailand/16681/1984, Concentration 198.0 uM, Number of replicates 2.0, Standard deviation 1.1631532151634014 %).

Consider `Cc1nc(C2CCN(C(=O)c3ccn([C@H]4CCCNC4)n3)CC2)n[nH]1`, for which the inhibition by setting is: (Thailand/16681/1984, Concentration 49.5 uM, Number of replicates 2.0, Standard deviation 0.8219326667939915 %) -4.42%; (Thailand/16681/1984, Concentration 99.01 uM, Number of replicates 2.0, Standard deviation 0.15240671313806178 %) -3.84%; (Thailand/16681/1984, Concentration 198.0 uM, Number of replicates 2.0, Standard deviation 2.223365450237249 %) -4.59%.

Consider `O=Cc1ccc(N2CCC(C(=O)NCCc3cccc(Br)c3)CC2)cc1`, for which, under setting [1], the inhibition was determined as 11.8%.

Take `O=Cc1ccc(N2CCC(C(=O)N3CC4C[C@H]5CC3C[C@H](C4)C5)CC2)cc1`: the inhibition under setting [1] came to 14.5%.

Regarding `O=Cc1ccc(N2CCC(C(=O)Nc3ccccc3OCC(F)(F)F)CC2)cc1`, the inhibition under setting [1] was 13.4%.
